activity, negative = cell killing data for 31 compounds are collected here from PubChem BioAssay (NCATS).

Records with an inconclusive call do not appear. The source made the active and inactive calls. Calls follow the shape of the dose curve; as a rule, active = well fitted inhibition curve with a large enough effect; inconclusive = small, poorly fitted or top-dose-only effect; inactive = flat fitted curve, though single readings scatter.
% is scaled to controls: 0 for no effect and ±100 for the full control effect.

A short description of this test: Drug repurposing screens with cells derived from glioblastoma tumor samples (AID 1345199). Also: nearly all actives have a fitted effect of over 40% in size. The settings on record: GBM patient neurospheres viability, ATP luminescence, 48 h; at 45.9 µM (top of the series); tumour line D. The essentials: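 Primary testing used CD133+ neurospheres from four GBM patients, seven concentrations, 48 h exposure and ATP-based viability; confirmation added three slower-growing patient lines.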
Consider `CC(CSC(=O)c1ccccc1)C(=O)N1C[C@@H](Sc2ccccc2)C[C@H]1C(=O)O` (stereo partly specified), for which the activity, negative = cell killing was 5.1% (inactive).
On to `Cc1cc(-n2nc3ccc(Cl)cc3n2)c(O)c(C(C)(C)C)c1`, for which the activity, negative = cell killing was -14.3% (inactive).
Regarding `CC(=O)OC[C@H]1O[C@@](COC(C)=O)(O[C@H]2O[C@H](COC(C)=O)[C@@H](OC(C)=O)[C@H](OC(C)=O)[C@H]2OC(C)=O)[C@@H](OC(C)=O)[C@@H]1OC(C)=O`, the activity, negative = cell killing is -9.16% (inactive).
On to `O=c1[nH]c(=O)c2ccccc2o1`, for which the activity, negative = cell killing was -4.94% (inactive).
Then `Cc1onc(-c2ccccc2)c1-c1ccc(S(N)(=O)=O)cc1`, with -24.2% (inactive); and `CCOC(=O)[C@H](CCc1ccccc1)N[C@@H](C)C(=O)N1Cc2cc(OC)c(OC)cc2C[C@H]1C(=O)O`, with -6.92% (inactive).
On to `Cc1cc(OI)c(C(C)C)cc1-c1cc(C(C)C)c(OI)cc1C`, for which the activity, negative = cell killing was -13.4% (inactive).
On to `CCCOC(=O)c1ccc(N)cc1`, for which the activity, negative = cell killing was -16.4% (inactive).
Then `CC1CCc2cc(F)cc3c(=O)c(C(=O)O)cn1c23` (stereo unspecified), with -19% (inactive); and `COc1ccccc1Oc1c(NS(=O)(=O)c2ccc(C(C)(C)C)cc2)nc(-c2ncccn2)nc1OCCO`, with -7.18% (inactive); and `NS(=O)(=O)c1ccc(C(=O)O)cc1`, with 4.61% (inactive).
On to `CCOc1cc(NC(C)=O)ccc1C(=O)OC`, for which the activity, negative = cell killing is -29.2% (inactive).
Then `CCCCCCCCCCCCCCCCC(C(=O)O)C(O)(CC(=O)O)C(=O)O` (stereo unspecified), with -4.12% (inactive); and `CCOC(=O)c1cccnc1`, with -8.05% (inactive); and `CN1CCN(C(=O)C2CCCCC2)CC1`, with -7.41% (inactive).
Then `CCN(CC)CCOC(=O)C(c1ccccc1)c1ccccc1`, with -3.55% (inactive); and `NC(=O)N[C@@H](CCC(=O)O)C(=O)O`, with -8.74% (inactive).
Regarding `O=C(/C=C/c1ccccc1)OCc1ccccc1`, the activity, negative = cell killing is -8.15% (inactive).
Then `CC(C)c1cc2c(cc1S(=O)(=O)O)[C@@]1(C)CCC[C@@](C)(C(=O)O)[C@@H]1CC2`, with -7.28% (inactive); and `O=C(O)Cn1c(C(=O)Nc2nc(-c3ccccc3Cl)cs2)cc2ccccc21`, with -18.1% (inactive).
On to `CN1C[C@@H]2C[C@H]1CN2c1cc2c(cc1F)c(=O)c(C(=O)O)cn2C1CC1`, for which the activity, negative = cell killing is -9.88% (inactive).
With `O=C1c2ccccc2C(=O)C1c1ccc(Br)cc1`, the activity, negative = cell killing was -25.8% (inactive).
Then `Nc1c2c(nc3c1CCC3)CCCC2`, with -13.4% (inactive); and `CCCCCCCC(=O)OCC(O)CO` (stereo unspecified), with -12.6% (inactive); and `Cc1ccc(S(=O)(=O)NC(=O)NC2CCCCC2)cc1`, with 4.18% (inactive).
For `COc1ccc(C(=O)N2CCN(CC(=O)N3CCOCC3)CC2)cc1`, the activity, negative = cell killing is -14.5% (inactive).
`CCCCCCCCCCC(CO)CCCCCCCC` (stereo unspecified): the activity, negative = cell killing is -0.979% (inactive).
Take `Cc1[nH]c(C)c(Cl)c(=O)c1Cl`: the activity, negative = cell killing is -2.96% (inactive).
The same measure for `NC(=O)c1ccc([N+](=O)[O-])cc1Cl`: -5.61% (inactive); for `NC(=O)CCCCC1CCSS1` (stereo unspecified): 6.2% (inactive); for `CCCCCC(C)N` (stereo unspecified): -7.45% (inactive).
